Experimental findings from ChEMBL document CHEMBL4513216, “Probing the Open Global Health Chemical Diversity Library for Multistage-Active Starting Points for Next-Generation Antimalarials” (ACS Infect Dis, 2020) are described below.

Among all 69,000 compounds or so, about 8,600 (12%) showed an effect of 50% or more. The sample as a whole holds a higher share of strong results than the screen did.

This test relates to Plasmodium berghei. The test is described as follows: Screen against P. berghei liver stage (PbLuc), transformed with Luciferase, at 10uM. It counts as functional, HepG2. Particulars: tested at 10 uM.
As for `CC(C)n1ccc(-c2cc(C(=O)N3CCN(C)CC3)c3ccccn23)n1`, the INHIBITION was determined as 16.9%. Take `Cc1ccc(CN(C)C(=O)CN2CCCC2Cn2cncn2)cc1` (stereo not drawn): the INHIBITION came out at 42.4%.

For the molecule `COc1ccc(OC)c(C(=O)N2C[C@@H]3CC[C@H]2CN(C)C3)c1`, the INHIBITION is recorded as 9.56%. Consider `CC(C)C(=O)Nc1cccc(CNC(=O)CSCc2ccccn2)c1`, for which the INHIBITION was found to be 24.2%. The value for `O=C(C1=CCCC1)N1CCO[C@H]2[C@@H](Oc3ccccn3)CC[C@@H]21` was 30.1%; that for `Cn1cc(C2CCCN2C(=O)CCCc2cccs2)cn1` (stereo not drawn) was 9.14%. In the case of `O=C(C1CC1)N1C[C@H]2CCCN(S(=O)(=O)c3ccc4c(c3)CCC4)[C@H]2C1`, the INHIBITION came to 58.8%.

In the case of `CC(C)c1nc2c(n1C)CCN(CCCOc1ccc(C#N)cc1)C2`, the INHIBITION amounted to -2.53%. As to `CCOc1ccc(N2CCCN=C2NC(=O)c2cccc(OC)c2)cc1`, the INHIBITION amounted to 54.9%. The value for `COc1ccc2c(c1)OC1(CCN(Cc3ccc(C)cc3)CC1)CC2=O` was 31.2%. Turning to `CCN(CC1COc2ccccc2O1)C(=O)NCCCn1cncn1` (stereo not drawn), the INHIBITION is reported as 10.17%. The value for `Cc1cc(=O)[nH]c(-n2nc(-c3ccccc3)cc2N)n1` was 65.2%. In the case of `CCOc1cc(F)ccc1NC1CCN(CC(F)(F)F)C1=O` (stereo not drawn), the INHIBITION was -6.51%. The value for `COc1cccc2ccc(CN3CCN(c4ncccc4C)CC3)nc12` was 61.1%. The value for `CC(NC(=O)COCC(F)(F)F)c1nnc2n1CCCCC2` (stereo not drawn) was -27.8%; that for `O=S(=O)(c1cccs1)N1CCCC(c2nccs2)C1` (stereo not drawn) was -27.4%. As for `O=C(CCn1ccc2cc(Br)ccc21)NCc1ccc(C(=O)O)cc1`, the INHIBITION was 19%. The value for `CN(CC1CCOC1)c1ncc(Br)cn1` (stereo not drawn) was 12.8%; that for `C[C@]12CCCCN(C(=O)c3ccccn3)[C@H]1CCCC(=O)N2` was 11.1%; that for `CC(C)C(Sc1nccn1C1CC1)C(=O)NCc1cccnc1` (stereo not drawn) was 0.411%.

`O=C(CCN1CCCC1c1cccc(F)c1)N1CCc2sccc2C1` (stereo not drawn): the INHIBITION turned out to be 9.54%. Regarding `OCc1ccc(N2CCN(c3ncccn3)CC2)c(F)c1`, the INHIBITION amounted to 31.3%.

On to `CNc1nc(CNC(=O)Nc2cccc(C)c2Cl)cs1`, for which the INHIBITION is listed as -25.15%. Turning to `O=S(=O)(NCC1CCN(c2cnccn2)CC1)c1ccc(F)c(Cl)c1`, the INHIBITION is recorded as -54.5%. With `CC(=O)Nc1nc(-c2ccccc2)c[nH]1` the figure was 58.1%.

Consider `CCOCCNCc1cc(O)c2cc(C)ccc2n1`, for which the INHIBITION was 53.3%.

Turning to `O=C(CC1CC1)N[C@@H]1CN(C(=O)c2ccsc2)C[C@@H]2CCCO[C@@H]21`, the INHIBITION was 63.8%. Take `O=C(NC1CCCCC1)N1CCCC1c1nnc2n1CCNC2` (stereo not drawn): the INHIBITION is 32.5%. The value for `CC(C)NC(=O)C1CN(C(=O)Cc2cccc(F)c2)CC12CCOCC2` (stereo not drawn) was 10%; that for `CSc1ccc(NC(=O)NCC2CCCO2)cc1F` (stereo not drawn) was -81.9%.

Regarding `O=C(Nc1ccc(F)c(F)c1)N1CCC2(CCC(=O)N(C3CC3)C2)CC1`, the INHIBITION amounted to 36%. Regarding `CCc1noc(C)c1C(=O)N1CCCC(n2nc(C)nc2C)C1` (stereo not drawn), the INHIBITION came to -19.85%. The value for `CCN1CCc2cc(-c3cncn3CC(=O)NC(C)(C)C)ccc21` was 6.32%; that for `CC(C)(C)C1CC(=O)Nc2c1cnn2Cc1ccco1` (stereo not drawn) was -21.7%.

`Cn1cc(C2CC(=O)NC23CCN(Cc2cccc(F)c2)CC3)cn1` (stereo not drawn): the INHIBITION amounted to -1.36%. The value for `CCCn1cc(C(=O)NCC(=O)NC2CC2)c(C)n1` was 60.3%. Take `CC(C)(C)c1coc([C@@H]2COCCN2Cc2ncc[nH]2)n1`: the INHIBITION is reported as 20.9%. With `CC[C@H](C)[C@H](N)C(=O)N1CC(=O)c2sc(NC3CCCCC3)nc2C1` the figure was 35.2%. The value for `Cc1cccc(CO[C@@H]2CC[C@H]3[C@H]2OCCN3Cc2ccoc2)n1` was 67.5%; that for `CCO[C@@H]1CC[C@H]2[C@H]1OCCN2Cc1ccc(F)cc1` was 8.52%; that for `OC(COc1ccccc1Br)COC1CCOCC1` (stereo not drawn) was -42.8%. The value for `CCn1c(C)nnc1CN(C)C1CCN(CCS(=O)(=O)CC)C1` (stereo not drawn) was -49.5%; that for `O=C(NCc1ccncc1)C1CN(c2nc3ccccc3s2)CCN1` (stereo not drawn) was 30.4%; that for `Cc1cnn(CC2CCCN2C(=O)c2ccc(F)cc2Cl)c1` (stereo not drawn) was -81.1%.

As to `COCCC1(CO)CCCN(C(=O)CCC(F)(F)F)C1` (stereo not drawn), the INHIBITION was -1.49%. On to `CCn1nc(C)c2c1cnn2CCNS(=O)(=O)CC`, for which the INHIBITION was found to be 30%. In the case of `CCN(CC)c1ncc2c(O)nc(C3CCNCC3)cc2n1`, the INHIBITION was 6.26%. For the molecule `CC(C)NC(=O)c1ccn(COc2c(Cl)cccc2Cl)n1`, the INHIBITION stood at 35%. With `CC(=O)Nc1ccc(OCc2noc(C(=O)N3CCCC3)n2)cc1` the figure was 31.3%; with `Cn1cc(Cl)cc1C(=O)N1CCCN(Cc2ccccc2)CC1`, 16.97%. With `Cc1nc(CN2CCCC(NCc3sccc3C)C2)no1` (stereo not drawn) the figure was 48.4%.

With `Cc1noc(C)c1C(=O)N1CCCC(c2c(C)c(=O)nc3n2CCC3)C1` (stereo not drawn), the INHIBITION is reported as 55.6%. In the case of `Cc1cccc(-c2nc(CNC3CCc4nc(C)nn4C3)no2)c1` (stereo not drawn), the INHIBITION is recorded as 19.6%.

In the case of `CCOC(=O)C1(O)CCN(C(=O)Nc2cccc(CC)c2)CC1`, the INHIBITION is listed as -41.8%. For `CS(=O)(=O)c1ccccc1NCc1ccc(Cn2ccnc2)cc1`, the INHIBITION came out at 52%. `Cc1cncc(CN2C[C@@H](O)[C@H](Oc3ccccc3)C2)c1`: the INHIBITION was 51.5%.

Consider `NC(=O)C1CCCN(c2ccc(CNC(=O)c3csnn3)cc2)C1` (stereo not drawn), for which the INHIBITION was 44.1%. As to `CC(=O)N1C[C@H]2CC[C@@H](C1)N(S(=O)(=O)c1ccccc1Cl)C2`, the INHIBITION was -7.2%.
